Measurements: PubChem BioAssay AID1159580 (chemical genetic matrix, 2015)
“And” between values parts separate entries of the source, which are not always exact repeats. Equal values may be shown once. The campaign covered roughly 5,500 compounds. About 2,000 (36%) were called active. About 18% were inconclusive and are not listed. Rule as the data show it: active = normalized growth mostly below about 0.91 (no sharp cut-off); inconclusive = no clear call, values can overlap the other calls; inactive = mostly above about 0.92. The list shows a part of the results.

Assay: chemical genetic growth profiling, strain panel (AID 1159580);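 also: tested at 20 µM; growth read once vehicle control cultures reached saturation at 30 °C; 1 = growth at the plate median or of vehicle wells; lower values mean less growth of the strain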
Conditions: growth OD
[1] = S. cerevisiae deletion strains, locus YAL013W, strain DEP1, stronger effect = lower value
[2] = S. cerevisiae deletion strains, locus YBR229C, strain ROT2, stronger effect = lower value
[3] = S. cerevisiae deletion strains, locus YDL101C, strain DUN1, stronger effect = lower value
[4] = S. cerevisiae deletion strains, locus YDR150W, strain NUM1, stronger effect = lower value
[5] = S. cerevisiae deletion strains, locus YEL061C, strain CIN8, stronger effect = lower value
[6] = S. cerevisiae deletion strains, locus YGR078C, strain PAC10, stronger effect = lower value
[7] = S. cerevisiae deletion strains, locus YGR229C, strain SMI1, stronger effect = lower value
[8] = S. cerevisiae deletion strains, locus YHR030C, strain SLT2, stronger effect = lower value
[9] = S. cerevisiae deletion strains, locus YKL190W, strain CNB1, stronger effect = lower value
[10] = S. cerevisiae deletion strains, locus YLR039C, strain RIC1, stronger effect = lower value
[11] = S. cerevisiae deletion strains, locus YMR263W, strain SAP30, stronger effect = lower value
[12] = S. cerevisiae deletion strains, locus YMR307W, strain GAS1, stronger effect = lower value
[13] = S. cerevisiae deletion strains, locus YNL153C, strain GIM3, stronger effect = lower value
[14] = S. cerevisiae deletion strains, locus YOL006C, strain TOP1, stronger effect = lower value
[15] = S. cerevisiae deletion strains, locus YPL055C, strain LGE1, stronger effect = lower value
[16] = S. cerevisiae deletion strains, locus YPL241C, strain CIN2, stronger effect = lower value
[17] = S. cerevisiae deletion strains, locus YAL040C, strain CLN3, stronger effect = lower value
[18] = S. cerevisiae deletion strains, locus YCL061C, strain MRC1 (second series), stronger effect = lower value
[19] = S. cerevisiae deletion strains, locus YDR363W, strain ESC2, stronger effect = lower value
[20] = S. cerevisiae deletion strains, locus YER002W, strain NOP16, stronger effect = lower value
[21] = S. cerevisiae deletion strains, locus YNL175C, strain NOP13, stronger effect = lower value
[22] = S. cerevisiae deletion strains, locus YNL197C, strain WHI3, stronger effect = lower value
[23] = S. cerevisiae deletion strains, locus YNL224C, strain SQS1, stronger effect = lower value
[24] = S. cerevisiae deletion strains, locus YOR083W, strain WHI5 (second series), stronger effect = lower value

Measured: normalized growth

COC(=O)c1cc(OC)c(OC)cc1-n1c(C)ccc1C
inactive: [1] 0.999 | [2] 0.994 | [3] 0.975 | S. cerevisiae deletion strains, locus YDL134C, strain PPH21, stronger effect = lower value 1.03 | [4] 0.947 | [5] 1.01 | [6] 0.987 | [7] 1 | [8] 0.999 | S. cerevisiae deletion strains, locus YHR087W, strain rtc3, stronger effect = lower value 0.983 | S. cerevisiae deletion strains, locus YJR043C, strain POL32, stronger effect = lower value 0.985 | S. cerevisiae deletion strains, locus YJR075W, strain HOC1, stronger effect = lower value 0.963 | [9] 1.01 | [10] 0.993 | S. cerevisiae deletion strains, locus YLR058C, strain SHM2 (second series), stronger effect = lower value 0.995 | S. cerevisiae deletion strains, locus YLR085C, strain ARP6, stronger effect = lower value 1.01 | S. cerevisiae deletion strains, locus YLR262C, strain YPT6, stronger effect = lower value 0.957 | S. cerevisiae deletion strains, locus YML094W, strain GIM5, stronger effect = lower value 1 | S. cerevisiae deletion strains, locus YMR219W, strain ESC1, stronger effect = lower value 0.998 | [11] 0.91 | [12] 0.948 | [13] 0.983 | S. cerevisiae deletion strains, locus YNL298W, strain CLA4 (second series), stronger effect = lower value 1.02 | S. cerevisiae deletion strains, locus YNL322C, strain KRE1, stronger effect = lower value 0.99 | S. cerevisiae deletion strains, locus YNR030W, strain Alg12, stronger effect = lower value 1.01 | [14] 1 | [15] 0.877 | [16] 1 | S. cerevisiae deletion strains, locus YPR135W, strain CTF4, stronger effect = lower value 0.915 | S. cerevisiae strains, strain wild type, stronger effect = lower value 1.01

CC(=O)O[C@@H]1CC2C(C)(C)C(=O)CC[C@]2(C)C2CC[C@]3(C)C(=CC(=O)O[C@H]3c3ccoc3)[C@@]21C (stereo not given in full)
inactive: [1] 0.988 | S. cerevisiae deletion strains, locus YBR021W, strain FUR4, stronger effect = lower value 0.989 | [2] 0.939 | S. cerevisiae deletion strains, locus YCL029C, strain bik1, stronger effect = lower value 0.985 | S. cerevisiae deletion strains, locus YDL035C, strain GPR1, stronger effect = lower value 0.964 | S. cerevisiae deletion strains, locus YDL074C, strain BRE1, stronger effect = lower value 0.954 | [3] 1 | S. cerevisiae deletion strains, locus YDL185W, strain tfp1, stronger effect = lower value 0.966 | S. cerevisiae deletion strains, locus YDL192W, strain arf1, stronger effect = lower value 0.971 | S. cerevisiae deletion strains, locus YDR101C, strain arx1, stronger effect = lower value 0.959 | S. cerevisiae deletion strains, locus YDR162C, strain NBP2, stronger effect = lower value 0.98 | S. cerevisiae deletion strains, locus YDR318W, strain mcm21, stronger effect = lower value 0.992 | S. cerevisiae deletion strains, locus YDR388W, stronger effect = lower value 0.995 | S. cerevisiae deletion strains, locus YDR502C, strain sam2, stronger effect = lower value 1.01 | [5] 0.972 | S. cerevisiae deletion strains, locus YER110C, stronger effect = lower value 0.978 | S. cerevisiae deletion strains, locus YER155C, strain BEM2, stronger effect = lower value 0.991 | S. cerevisiae deletion strains, locus YER167W, strain BCK2, stronger effect = lower value 0.97 | S. cerevisiae deletion strains, locus YGL078C, strain dbp3, stronger effect = lower value 1.01 | S. cerevisiae deletion strains, locus YGL086W, strain mad1, stronger effect = lower value 0.998 | S. cerevisiae deletion strains, locus YGL248W, strain PDE1, stronger effect = lower value 0.999 | [6] 1.02 | S. cerevisiae deletion strains, locus YGR135W, strain pre9, stronger effect = lower value 1.07 | S. cerevisiae deletion strains, locus YGR252W, strain gcn5, stronger effect = lower value 1.03 | [8] 1.06 | S. cerevisiae deletion strains, locus YHR079C, strain IRE1 (second series), stronger effect = lower value 0.975 | S. cerevisiae deletion strains, locus YHR079C, strain IRE1, stronger effect = lower value 1.04 | S. cerevisiae deletion strains, locus YHR094C, strain hxt1, stronger effect = lower value 0.991 | S. cerevisiae deletion strains, locus YHR129C, strain ARP1, stronger effect = lower value 0.989 | S. cerevisiae deletion strains, locus YHR200W, strain rpn10, stronger effect = lower value 1 | S. cerevisiae deletion strains, locus YIL066C, strain RNR3, stronger effect = lower value 0.948 | S. cerevisiae deletion strains, locus YIL073C, strain SPO22, stronger effect = lower value 0.977 | S. cerevisiae deletion strains, locus YIL125W, strain kgd1, stronger effect = lower value 0.993 | S. cerevisiae deletion strains, locus YIR030C, strain dcg1, stronger effect = lower value 0.987 | S. cerevisiae deletion strains, locus YJL095W, strain BCK1, stronger effect = lower value 1.05 and 1.06 | S. cerevisiae deletion strains, locus YJL134W, strain LCB3, stronger effect = lower value 0.98 | S. cerevisiae deletion strains, locus YJL168C, strain set2, stronger effect = lower value 0.988 | S. cerevisiae deletion strains, locus YJL187C, strain SWE1 (second series), stronger effect = lower value 1.01 | S. cerevisiae deletion strains, locus YJR066W, strain TOR1, stronger effect = lower value 0.991 | S. cerevisiae deletion strains, locus YKL009W, strain mrt4, stronger effect = lower value 0.976 | S. cerevisiae deletion strains, locus YKL068W, stronger effect = lower value 0.991 | S. cerevisiae deletion strains, locus YKL085W, strain MDH1 (second series), stronger effect = lower value 0.995 | S. cerevisiae deletion strains, locus YKL085W, strain MDH1, stronger effect = lower value 0.995 | [9] 0.983 | S. cerevisiae deletion strains, locus YKR001C, strain vps1, stronger effect = lower value 0.974 | [10] 0.961 | S. cerevisiae deletion strains, locus YLR058C, strain SHM2, stronger effect = lower value 0.979 | S. cerevisiae deletion strains, locus YLR102C, strain apc9, stronger effect = lower value 0.99 | S. cerevisiae deletion strains, locus YLR113W, strain HOG1, stronger effect = lower value 1.03 | S. cerevisiae deletion strains, locus YLR268W, strain sec22, stronger effect = lower value 0.956 | S. cerevisiae deletion strains, locus YLR371W, strain rom2, stronger effect = lower value 0.967 | S. cerevisiae deletion strains, locus YLR418C, strain cdc73, stronger effect = lower value 1 | S. cerevisiae deletion strains, locus YML016C, strain PPZ1, stronger effect = lower value 0.978 | S. cerevisiae deletion strains, locus YML032C, strain rad52, stronger effect = lower value 0.982 | S. cerevisiae deletion strains, locus YML124C, strain tub3, stronger effect = lower value 0.992 | S. cerevisiae deletion strains, locus YMR078C, strain ctf18, stronger effect = lower value 0.989 | S. cerevisiae deletion strains, locus YMR223W, strain ubp8, stronger effect = lower value 1 | [12] 0.989 | S. cerevisiae deletion strains, locus YNL067W, strain RPL9B, stronger effect = lower value 1.04 | S. cerevisiae deletion strains, locus YNL183C, strain NPR1, stronger effect = lower value 0.989 | S. cerevisiae deletion strains, locus YNL233W, strain BNI4, stronger effect = lower value 1.03 | S. cerevisiae deletion strains, locus YNL250W, strain rad50, stronger effect = lower value 0.992 | S. cerevisiae deletion strains, locus YNL271C, strain bni1, stronger effect = lower value 0.993 | S. cerevisiae deletion strains, locus YNL298W, strain CLA4, stronger effect = lower value 0.989 | S. cerevisiae deletion strains, locus YNL307C, strain MCK1, stronger effect = lower value 0.982 | S. cerevisiae deletion strains, locus YNR052C, strain pop2, stronger effect = lower value 1.04 | [14] 0.932 | S. cerevisiae deletion strains, locus YOL012C, strain htz1 0.896 | S. cerevisiae deletion strains, locus YOL147C, strain pex11, stronger effect = lower value 0.984 | S. cerevisiae deletion strains, locus YOR061W, strain CKA2, stronger effect = lower value 0.934 | S. cerevisiae deletion strains, locus YOR069W, strain VPS5, stronger effect = lower value 0.996 | S. cerevisiae deletion strains, locus YOR136W, strain idh2, stronger effect = lower value 1 | S. cerevisiae deletion strains, locus YOR144C, strain elg1, stronger effect = lower value 0.997 | S. cerevisiae deletion strains, locus YOR184W, strain ser1, stronger effect = lower value 0.964 | S. cerevisiae deletion strains, locus YOR231W, strain MKK1, stronger effect = lower value 1.07 | S. cerevisiae deletion strains, locus YOR316C, strain cot1, stronger effect = lower value 0.997 | [16] 0.978 | S. cerevisiae deletion strains, locus YPL256C, strain CLN2, stronger effect = lower value 1.05 | S. cerevisiae deletion strains, locus YPR119W, strain clb2, stronger effect = lower value 0.992 | S. cerevisiae deletion strains, locus YPR141C, strain kar3, stronger effect = lower value 0.982 | S. cerevisiae deletion strains, locus YPR163C, strain tif3, stronger effect = lower value 0.99 | S. cerevisiae deletion strains, locus YPR167C, strain met16, stronger effect = lower value 0.992 | S. cerevisiae deletion strains, strain wtn01, stronger effect = lower value 0.967

CC[N+](CC)(CC)CC(=O)Nc1c(C)cccc1C
inactive: [17] 0.958 | [18] 0.999 | [4] 1 | [19] 1.02 | [20] 1.01 | [6] 1.02 | [7] 1 | [11] 1 | S. cerevisiae deletion strains, locus YNL128W, strain TEP1, stronger effect = lower value 1.01 | [13] 0.995 | [21] 1 | [22] 1.01 | [23] 0.999 | [24] 0.999 | [15] 1.01

Cc1cccc(C)c1NC(=O)C[N+](C)(C)C
inactive: [1] 1.03 | [17] 0.995 | [18] 1 | [19] 1.01 | [20] 1.01 | [6] 0.984 | [7] 1 | [13] 1.01 | [21] 0.993 | [22] 0.989 | [23] 1.01 | [24] 1.02
